Test results taken from PubChem BioAssay (EPA / NIEHS).
The source made the active and inactive calls. The calls were made as follows: active = hit-call score of the fitted dose curve at least 0.9, where 1 is the maximum; inactive = score below 0.9.

Columns and labels:
[1] = ATG_E_Box_CIS: Attagene CIS-FACTORIAL HepG2 Assay for human Enhancer Box (E-box) (AID 2282936); settings: HepG2 E-box cis-reporter transcription, actives raise or lower the signal
How it was run: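 Transiently transfected HepG2, endogenous TF-driven reporters, 24 h dosing. Readout: RT-PCR plus capillary electrophoresis of fluorescent reporter fragments. Gain or loss of signal fitted bidirectionally against DMSO baseline.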

[2] = ATG_M_61_CIS: Attagene CIS-FACTORIAL HepG2 Assay for M61 Transcription Factor (Internal Marker) (AID 2282937); settings: HepG2 Attagene CIS-FACTORIAL M61 internal marker reporter; actives raise or lower the signal
How it was run: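 Cells were transfected with reporter units under cis-regulatory promoters, treated with chemicals for 24 h, then lysed for RNA. Reporter transcripts were quantified by RT-PCR and capillary electrophoresis, and activity was fitted bidirectionally against DMSO.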

[3] = ATG_EGR_CIS: Attagene CIS-FACTORIAL HepG2 Assay for human Early Growth Response 1 (EGR1) (AID 2282938); settings: HepG2 Attagene CIS-FACTORIAL EGR reporter mRNA; actives raise or lower the signal
How it was run: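 Endogenous TF activity in HepG2 liver cells was gauged through cis-promoter reporter constructs transiently transfected. After 24 h dosing, reporter mRNA was quantified by RT-PCR and capillary electrophoresis, and curves fitted in both directions versus DMSO.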

[4] = ATG_M_19_CIS: Attagene CIS-FACTORIAL HepG2 Assay for M19 Transcription Factor (Internal Marker) (AID 2282939); settings: HepG2 Attagene CIS-FACTORIAL M19 internal marker reporter; actives raise or lower the signal
How it was run: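 Transfect HepG2 with MRTU reporter library → dose chemical, 24 h → isolate total RNA, reverse-transcribe with oligo(dT) → PCR, 6-FAM label, HpaI cut (2 h, 37 C) → capillary electrophoresis. Bidirectional fit vs DMSO.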

[5] = ATG_Ets_CIS: Attagene CIS-FACTORIAL HepG2 Assay for human Erythroblast Transformation Specific (ETS) (AID 2282941); settings: HepG2 ETS cis-reporter transcription, actives raise or lower the signal
How it was run: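 Bidirectional fit versus DMSO of reporter mRNA signal, detected by RT-PCR and capillary electrophoresis in HepG2 cells transiently transfected with cis-element reporters and dosed 24 h.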

[6] = biological target: Hepatocyte nuclear factor 3-beta (Homo sapiens) (UniProt Q9Y261); test: ATG_FoxA2_CIS: Attagene CIS-FACTORIAL HepG2 Assay for human Forkhead box A2 (FOXA2) (AID 2282942); settings: HepG2 cis-reporter transcription factor activity, 24 h; actives raise or lower the signal
How it was run: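 Endogenous transcription factor activity was read in HepG2 cells carrying transiently transfected cis-promoter reporter units. After 24 h dosing, reporter mRNA was quantified by RT-PCR and capillary electrophoresis, and values fitted bidirectionally versus DMSO.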

[7] = ATG_FoxO_CIS: Attagene CIS-FACTORIAL HepG2 Assay for human Forkhead box O (FoxO) (AID 2282943); settings: HepG2 Attagene cis-reporter, FoxO element, mRNA; actives raise or lower the signal
How it was run: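 HepG2 cells transiently transfected with cis-element-driven reporter units report endogenous FoxO activity. After 24 h chemical exposure, reporter mRNA quantified by RT-PCR, fluorescent labeling, HpaI digestion and capillary electrophoresis; bidirectional fit versus DMSO.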

[8] = ATG_GLI_CIS: Attagene CIS-FACTORIAL HepG2 Assay for human Zinc Finger Protein GLI1 (AID 2282945); settings: HepG2, Attagene cis-factorial reporter mRNA, GLI element; actives raise or lower the signal
How it was run: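 Transiently transfected HepG2 cells report endogenous transcription factor activity via cis-element-driven reporter units. After 24 h compound exposure, reporter mRNA was measured by RT-PCR with capillary electrophoresis; bidirectional fitting against DMSO baseline.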

[9] = biological target: Bile acid receptor (Homo sapiens) (UniProt Q96RI1); test: ATG_IR1_CIS: Attagene CIS-FACTORIAL HepG2 Assay for human Nuclear Receptor Subfamily 1 Group H Member 4 (NR1H4), IR1 submotif (AID 2282946); settings: IR1 reporter transcription, actives raise or lower the signal
How it was run: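 Fluorescence of capillary-separated, HpaI-digested RT-PCR reporter products gave IR1-element mRNA induction in HepG2 cells 24 h after dosing. Endogenous transcription factors drove the cis-regulated reporters; activity was fitted bidirectionally against DMSO.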

[10] = ATG_GRE_CIS: Attagene CIS-FACTORIAL HepG2 Assay for human Glucocorticoid Response Elements (GRE) (AID 2282947); settings: HepG2 GRE cis-reporter, Attagene multiplex mRNA; actives raise or lower the signal
How it was run: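 Read-out: fluorescent reporter-transcript fragments separated by capillary electrophoresis after RT-PCR. Transiently transfected HepG2 cells carrying cis-element-driven reporter units were dosed for 24 h; gain or loss of signal fitted against DMSO control.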

[11] = ATG_ISRE_CIS: Attagene CIS-FACTORIAL HepG2 Assay for human Interferon Regulatory Factor 1 (IRF1) binding to an Interferon-Stimulated Response Element (ISRE) (AID 2282948); settings: HepG2 ISRE cis-reporter (Attagene), mRNA transcription readout; actives raise or lower the signal
How it was run: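 Uses HepG2 liver cells transfected with cis-regulated reporters and measures mRNA 24 h post-dosing through RT-PCR, primer-extension labelling and capillary electrophoresis, with DMSO as negative control.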

[12] = ATG_M_32_CIS: Attagene CIS-FACTORIAL HepG2 Assay for M32 Transcription Factor (Internal Marker) (AID 2282949); settings: HepG2 Attagene cis-factorial M32 reporter, mRNA; actives raise or lower the signal;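 also: background control marker of the multiplexed CIS panel rather than a real target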
How it was run: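 Transient MRTU transfection of HepG2; 24 h compound treatment; TriZol RNA, oligo(dT) RT, reporter PCR, 6-FAM primer extension, HpaI cut, CE. Gain/loss of signal vs DMSO.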

[13] = ATG_M_06_CIS: Attagene CIS-FACTORIAL HepG2 Assay for M06 Transcription Factor (Internal Marker) (AID 2282950); settings: HepG2 Attagene CIS-FACTORIAL M06 internal marker reporter; actives raise or lower the signal
How it was run: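 Read-out is fluorescence of labelled reporter cDNA fragments resolved by capillary electrophoresis after RT-PCR. Cells: HepG2 carrying transfected cis-promoter reporter units, treated 24 h. Gain or loss of signal fitted relative to DMSO.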

[14] = biological target: Hepatocyte nuclear factor 6 (Homo sapiens) (UniProt Q9UBC0); test: ATG_HNF6_CIS: Attagene CIS-FACTORIAL HepG2 Assay for human Hepatocyte Nuclear Factor 6 (HNF6) (AID 2282952); settings: HepG2 Attagene cis-factorial HNF6 reporter transcription; actives raise or lower the signal
How it was run: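 Activity values derive from bidirectional fitting against DMSO of reporter mRNA levels, measured by capillary electrophoresis of labelled RT-PCR products from HepG2 cells exposed 24 h.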

[15] = biological target: Heat shock factor protein 1 (Homo sapiens) (UniProt Q00613); test: ATG_HSE_CIS: Attagene CIS-FACTORIAL HepG2 Assay for human Heat Shock Transcription Factor 1 (HSE) (AID 2282953); settings: HepG2 HSE cis-reporter, Attagene RNA transcription; actives raise or lower the signal
How it was run: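 HepG2, transient MRTU transfection, cis-promoter reporters (endogenous TF activity). 24 h compound. RNA → oligo(dT) RT → PCR → 6-FAM primer extension → HpaI cut → CE. Bidirectional fit vs DMSO.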

[16] = ATG_MRE_CIS: Attagene CIS-FACTORIAL HepG2 Assay for human Metal Responsive Element (MRE) (AID 2282954); settings: HepG2 MRE cis-reporter transcription, Attagene multiplex; actives raise or lower the signal
How it was run: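 RT-PCR/capillary electrophoresis readout of reporter mRNA, 24 h post-dosing, in HepG2 cells transfected with multiplexed cis-regulated reporter constructs. Gain or loss of signal fitted bidirectionally against DMSO baseline.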

[17] = ATG_PBREM_CIS: Attagene CIS-FACTORIAL HepG2 Assay for human Phenobarbital-responsive Enhancer Module (PBREM) (AID 2282955); settings: HepG2 PBREM cis-reporter, Attagene multiplexed transcription; actives raise or lower the signal
How it was run: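 Fluorescence of labelled reporter cDNA fragments, resolved by capillary electrophoresis, gives mRNA induction in transfected HepG2 cells treated for 24 h; DMSO serves as negative control and baseline.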

[18] = ATG_GATA_CIS: Attagene CIS-FACTORIAL HepG2 Assay for human GATA Binding Protein (AID 2282944); settings: HepG2 GATA cis-element reporter, Attagene multiplex mRNA; actives raise or lower the signal
How it was run: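 Transient MRTU transfection, HepG2, 24 h compound exposure. Total RNA → oligo(dT) RT → PCR → 6-FAM primer extension → HpaI cut → CE. Bidirectional fit vs DMSO.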

[19] = biological target: Hypoxia-inducible factor 1-alpha (Homo sapiens) (UniProt Q16665); test: ATG_HIF1a_CIS: Attagene CIS-FACTORIAL HepG2 Assay for human Hypoxia Inducible Factor 1 (HIF1A) (AID 2282951); settings: HepG2 Attagene cis-factorial HIF1a reporter transcription; actives raise or lower the signal
How it was run: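 Measures endogenous transcription-factor activity through cis-regulated reporter mRNA in HepG2. Cells dosed 24 h; transcripts quantified by RT-PCR with 6-FAM-labelled products separated by capillary electrophoresis; DMSO serves as negative control.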

Measured: AC50

Chain of Bile acid receptor (Homo sapiens) (Q96RI1 whole entry, looked up): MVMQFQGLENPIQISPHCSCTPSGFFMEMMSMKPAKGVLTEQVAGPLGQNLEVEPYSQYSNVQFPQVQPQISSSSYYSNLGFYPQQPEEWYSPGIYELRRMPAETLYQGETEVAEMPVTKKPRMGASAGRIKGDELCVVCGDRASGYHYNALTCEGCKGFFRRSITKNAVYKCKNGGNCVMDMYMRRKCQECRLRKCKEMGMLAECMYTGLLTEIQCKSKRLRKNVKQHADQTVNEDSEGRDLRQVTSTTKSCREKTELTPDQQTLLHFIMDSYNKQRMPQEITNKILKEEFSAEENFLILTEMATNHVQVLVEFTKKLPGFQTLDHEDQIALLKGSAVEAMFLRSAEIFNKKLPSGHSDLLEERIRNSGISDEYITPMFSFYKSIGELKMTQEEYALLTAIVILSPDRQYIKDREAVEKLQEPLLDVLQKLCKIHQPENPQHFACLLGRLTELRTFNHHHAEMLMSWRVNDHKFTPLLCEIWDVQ
Chain of Hepatocyte nuclear factor 6 (Homo sapiens) (Q9UBC0 whole entry, looked up): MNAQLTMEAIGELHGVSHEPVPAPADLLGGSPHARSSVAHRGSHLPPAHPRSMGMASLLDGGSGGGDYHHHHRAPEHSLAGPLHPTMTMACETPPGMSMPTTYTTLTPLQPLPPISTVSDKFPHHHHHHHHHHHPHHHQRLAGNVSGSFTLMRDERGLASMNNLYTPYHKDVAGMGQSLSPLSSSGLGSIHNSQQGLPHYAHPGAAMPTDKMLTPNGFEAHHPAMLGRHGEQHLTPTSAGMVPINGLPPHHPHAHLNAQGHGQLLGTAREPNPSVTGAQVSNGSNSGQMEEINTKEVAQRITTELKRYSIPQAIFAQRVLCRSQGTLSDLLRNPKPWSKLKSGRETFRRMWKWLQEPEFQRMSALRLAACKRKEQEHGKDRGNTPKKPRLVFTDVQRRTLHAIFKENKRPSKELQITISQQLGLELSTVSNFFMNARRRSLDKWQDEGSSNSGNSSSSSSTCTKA
Chain of Hypoxia-inducible factor 1-alpha (Homo sapiens) (Q16665 whole entry, looked up): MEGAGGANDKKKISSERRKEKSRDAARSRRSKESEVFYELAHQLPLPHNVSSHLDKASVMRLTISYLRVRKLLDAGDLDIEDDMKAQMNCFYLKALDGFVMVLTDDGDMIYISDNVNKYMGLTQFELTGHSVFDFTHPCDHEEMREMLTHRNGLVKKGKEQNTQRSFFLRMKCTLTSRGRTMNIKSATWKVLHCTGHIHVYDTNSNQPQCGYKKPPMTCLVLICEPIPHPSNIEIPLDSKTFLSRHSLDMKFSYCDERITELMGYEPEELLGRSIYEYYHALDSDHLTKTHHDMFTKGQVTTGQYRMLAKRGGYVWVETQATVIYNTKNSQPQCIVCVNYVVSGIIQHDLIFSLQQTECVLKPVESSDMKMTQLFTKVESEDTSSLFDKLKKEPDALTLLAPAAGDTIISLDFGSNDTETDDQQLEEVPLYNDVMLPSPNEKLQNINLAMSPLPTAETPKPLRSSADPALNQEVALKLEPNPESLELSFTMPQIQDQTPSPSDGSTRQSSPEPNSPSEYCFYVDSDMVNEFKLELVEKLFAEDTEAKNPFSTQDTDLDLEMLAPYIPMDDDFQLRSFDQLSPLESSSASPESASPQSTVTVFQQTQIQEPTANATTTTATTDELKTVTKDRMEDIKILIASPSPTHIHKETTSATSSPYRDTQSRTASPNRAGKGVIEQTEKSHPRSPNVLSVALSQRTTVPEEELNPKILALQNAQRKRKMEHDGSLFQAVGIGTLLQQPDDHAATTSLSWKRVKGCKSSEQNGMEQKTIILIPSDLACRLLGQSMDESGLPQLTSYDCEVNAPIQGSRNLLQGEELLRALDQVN
Chain of Heat shock factor protein 1 (Homo sapiens) (Q00613 whole entry, looked up): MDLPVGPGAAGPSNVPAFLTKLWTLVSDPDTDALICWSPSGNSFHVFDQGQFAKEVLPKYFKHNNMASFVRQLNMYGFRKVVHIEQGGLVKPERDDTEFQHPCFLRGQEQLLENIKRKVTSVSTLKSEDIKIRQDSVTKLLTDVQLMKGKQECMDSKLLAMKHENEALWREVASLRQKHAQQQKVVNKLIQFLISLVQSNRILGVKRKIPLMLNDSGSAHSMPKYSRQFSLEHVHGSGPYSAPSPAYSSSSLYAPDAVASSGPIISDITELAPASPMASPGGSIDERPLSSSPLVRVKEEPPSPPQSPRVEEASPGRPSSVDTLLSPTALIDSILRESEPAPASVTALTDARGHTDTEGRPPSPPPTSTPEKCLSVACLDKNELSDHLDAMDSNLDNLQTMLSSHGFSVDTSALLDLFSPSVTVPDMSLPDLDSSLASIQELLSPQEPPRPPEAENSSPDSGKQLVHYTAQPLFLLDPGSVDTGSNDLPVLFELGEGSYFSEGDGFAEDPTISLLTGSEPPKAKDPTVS
Chain of Hepatocyte nuclear factor 3-beta (Homo sapiens) (Q9Y261 whole entry, looked up): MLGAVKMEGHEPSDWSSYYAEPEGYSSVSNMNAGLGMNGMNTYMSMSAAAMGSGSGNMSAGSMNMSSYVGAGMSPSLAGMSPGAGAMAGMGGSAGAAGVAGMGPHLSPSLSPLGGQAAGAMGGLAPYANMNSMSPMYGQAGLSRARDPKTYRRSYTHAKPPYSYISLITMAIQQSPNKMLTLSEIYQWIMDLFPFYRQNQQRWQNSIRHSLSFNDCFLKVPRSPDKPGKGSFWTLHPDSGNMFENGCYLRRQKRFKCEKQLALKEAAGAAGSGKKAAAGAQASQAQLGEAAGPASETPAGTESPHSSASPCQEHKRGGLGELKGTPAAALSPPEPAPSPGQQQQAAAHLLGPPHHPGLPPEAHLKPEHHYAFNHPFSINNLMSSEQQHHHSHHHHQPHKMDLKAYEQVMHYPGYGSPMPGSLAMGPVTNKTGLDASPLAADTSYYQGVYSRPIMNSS

CCCC1O[C@@H]2C[C@H]3[C@@H]4CCC5=CC(=O)C=C[C@]5(C)[C@H]4[C@@H](O)C[C@]3(C)[C@]2(C(=O)CO)O1 (stereo partly drawn)
active: [1] 100 µM | [9] 100 µM | [10] 0.0815 µM | [11] 137 µM
not listed: [18] | [19]
inactive: all other assays above

CCC(C)=O
not listed: [7] | [16] | [17]
inactive: all other assays above

CCCCCCCC(=O)OCCCCCC
not listed: [7] | [16]
inactive: all other assays above

Cc1ccc(OC(=O)c2ccccc2O)cc1
not listed: [9] | [14] | [15] | [18] | [19]
inactive: all other assays above

c1ccc2[nH]cnc2c1
not listed: [10] | [18]
inactive: all other assays above

CCCCCCCCCCCCCCN(CCO)CCO
not listed: [11] | [16] | [18]
inactive: all other assays above

CCOc1ccc(NC(=O)CC(C)=O)cc1
active: [19] 30.4 µM
not listed: [9] | [13]
inactive: all other assays above

CN(C)C(=S)SC(=S)N(C)C
active: [16] 100 µM
not listed: [18] | [19]
inactive: all other assays above

CCCCCCC(C)Nc1ccc(Nc2ccccc2)cc1 (stereo not drawn)
active: [15] 60.8 µM | [16] 48.9 µM
not listed: [11] | [17] | [18]
inactive: all other assays above

CC(=O)C1(C)CC2=C(CCCC2(C)C)CC1C (stereo not drawn)
inactive: [2] | [3] | [5] | [10] | [12] | [13] | [19] | [15]
active: [1] 83.2 µM | [4] 157 µM | [6] 181 µM | [7] 100 µM | [8] 53.8 µM | [11] 152 µM | [14] 134 µM | [16] 160 µM | [17] 100 µM

CN(C)C(=O)Nc1ccc(Oc2ccc(Cl)cc2)cc1
active: [15] 181 µM
not listed: [9] | [11] | [13]
inactive: all other assays above

Cc1ccc(S(=O)(=O)Oc2ccc(N=Nc3ccc(-c4ccc(N=Nc5c(O)ccc6cc(S(=O)(=O)O)cc(S(=O)(=O)O)c56)c(C)c4)cc3C)cc2)cc1
not listed: [7] | [14]
inactive: all other assays above

O=C1OC2(c3ccccc31)c1ccc(O)c(Br)c1Oc1c2ccc(O)c1Br
active: [17] 35.3 µM
not listed: [18]
inactive: all other assays above

CCCCCCCC(=O)OCC(O)CO (stereo not drawn)
not listed: [9] | [11] | [19]
inactive: all other assays above

CCCCCCCCC=CCCCCCCCC1=NCCN1CCO
active: [1] 26.7 µM | [5] 126 µM | [6] 25.7 µM | [9] 26.1 µM | [11] 189 µM
not listed: [14] | [18]
inactive: all other assays above
